From PubChem BioAssay (EPA / NIEHS)
Activity calls are given as the source filed them. The calls were made as follows: active = hit-call score of the fitted dose curve at least 0.9, where 1 is the maximum; inactive = score below 0.9.

Legend:
[1] = ATG_CRE_CIS: Attagene CIS-FACTORIAL HepG2 Assay for human cAMP Responsive Element (CRE) binding protein 3 (AID 2282926); conditions: HepG2 CRE cis-reporter, Attagene multiplexed mRNA; actives raise or lower the signal
Procedure, shortened: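 HepG2 cells transiently transfected with cis-element-driven multiple reporter transcription units; CRE reporter mRNA measured 24 h after dosing by RT-PCR, 6-FAM labelling, HpaI digestion and capillary electrophoresis. Bidirectional fit versus DMSO baseline.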

[2] = biological target: CCAAT/enhancer-binding protein beta (Homo sapiens) (UniProt P17676); assay: ATG_C_EBP_CIS: Attagene CIS-FACTORIAL HepG2 Assay for human CCAAT/Enhancer Binding Protein (C/EBP) beta (AID 2282927); conditions: HepG2 Attagene cis-factorial transcription factor reporter; actives raise or lower the signal
Sequence of CCAAT/enhancer-binding protein beta (Homo sapiens) (P17676 whole entry, looked up): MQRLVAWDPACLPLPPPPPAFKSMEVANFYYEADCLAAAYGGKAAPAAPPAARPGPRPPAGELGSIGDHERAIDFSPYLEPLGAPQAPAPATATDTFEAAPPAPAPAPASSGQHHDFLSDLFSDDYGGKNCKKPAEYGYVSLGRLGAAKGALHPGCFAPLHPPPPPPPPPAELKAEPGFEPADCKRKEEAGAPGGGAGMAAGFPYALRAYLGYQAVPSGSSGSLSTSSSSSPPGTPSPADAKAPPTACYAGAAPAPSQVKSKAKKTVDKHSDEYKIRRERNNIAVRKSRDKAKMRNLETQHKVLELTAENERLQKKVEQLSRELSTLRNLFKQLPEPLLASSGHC
Procedure, shortened: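 Transiently transfected HepG2 (MRTU library, endogenous TF-driven promoters); 24 h dosing; total RNA → oligo(dT) RT → PCR → 6-FAM primer extension → HpaI digest → CE; fit bidirectionally vs DMSO.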

[3] = ATG_CMV_CIS: Attagene CIS-FACTORIAL HepG2 Assay for human CMV (Internal Marker) (AID 2282928); conditions: HepG2 CMV promoter reporter, transcription factor profiling; actives raise or lower the signal;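 also: endpoint acts as a background internal control marker rather than a target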
Procedure, shortened: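 Endogenous transcription factor activity read in HepG2 via transfected cis-promoter reporter units. After 24 h dosing, reporter mRNA measured by RT-PCR/capillary electrophoresis; gain or loss of signal fit relative to DMSO.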

[4] = ATG_DR4_LXR_CIS: Attagene CIS-FACTORIAL HepG2 Assay for human Liver X Receptor (LXR), DR4 submotif (AID 2282929); conditions: HepG2 Attagene DR4 cis-reporter, mRNA transcription; actives raise or lower the signal
Procedure, shortened: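 Readout: reporter transcript fluorescence after RT-PCR and capillary electrophoresis, fitted bidirectionally against DMSO controls. Human HepG2 liver cells carried transiently transfected multiplexed reporter constructs; endogenous transcription factor activity measured 24 h post-dosing.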

[5] = biological target: Aryl hydrocarbon receptor (Homo sapiens) (UniProt P35869); assay: ATG_Ahr_CIS: Attagene CIS-FACTORIAL HepG2 Assay for human Aryl Hydrocarbon Receptor (Ahr) (AID 2282930); conditions: HepG2 AhR cis-factorial reporter transcription; actives raise or lower the signal
Sequence of Aryl hydrocarbon receptor (Homo sapiens) (P35869 whole entry, looked up): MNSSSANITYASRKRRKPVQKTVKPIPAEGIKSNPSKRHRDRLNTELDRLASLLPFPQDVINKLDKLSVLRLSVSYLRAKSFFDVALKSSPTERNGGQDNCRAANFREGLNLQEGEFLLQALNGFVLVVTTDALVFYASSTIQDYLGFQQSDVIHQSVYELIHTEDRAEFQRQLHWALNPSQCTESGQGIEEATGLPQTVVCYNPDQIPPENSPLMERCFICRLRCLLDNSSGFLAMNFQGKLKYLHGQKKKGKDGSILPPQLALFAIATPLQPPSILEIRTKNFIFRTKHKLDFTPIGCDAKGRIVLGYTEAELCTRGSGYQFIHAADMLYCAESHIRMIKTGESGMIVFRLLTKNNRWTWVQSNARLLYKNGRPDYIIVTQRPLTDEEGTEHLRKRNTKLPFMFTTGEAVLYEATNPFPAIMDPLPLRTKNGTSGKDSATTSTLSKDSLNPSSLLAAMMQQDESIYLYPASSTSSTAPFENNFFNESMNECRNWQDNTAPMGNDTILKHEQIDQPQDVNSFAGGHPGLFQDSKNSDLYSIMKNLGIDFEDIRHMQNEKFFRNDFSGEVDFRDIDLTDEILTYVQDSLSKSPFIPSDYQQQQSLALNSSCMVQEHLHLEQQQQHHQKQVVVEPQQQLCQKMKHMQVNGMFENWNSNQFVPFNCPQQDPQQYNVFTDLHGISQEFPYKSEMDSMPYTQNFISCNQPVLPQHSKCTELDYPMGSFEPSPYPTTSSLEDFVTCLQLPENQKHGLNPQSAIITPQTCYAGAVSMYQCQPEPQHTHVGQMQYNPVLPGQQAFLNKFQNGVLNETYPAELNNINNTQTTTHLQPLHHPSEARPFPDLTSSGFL
Procedure, shortened: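 Read-out: reporter mRNA quantified by RT-PCR with fluorescent primer extension and capillary electrophoresis. Human HepG2 liver cells carried transfected cis-promoter reporter units and were exposed to chemical for 24 h; gain or loss fitted relative to DMSO.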

[6] = ATG_AP_1_CIS: Attagene CIS-FACTORIAL HepG2 Assay for human Activator Protein 1 (AP-1) (AID 2282931); conditions: HepG2 Attagene cis-factorial AP-1 reporter mRNA; actives raise or lower the signal
Procedure, shortened: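 Reporter transcripts were measured 24 h after dosing by RT-PCR and capillary electrophoresis of fluorescent fragments. Cells: HepG2 carrying transfected cis-regulated reporter constructs reading endogenous factor activity. Gain or loss fitted against DMSO.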

[7] = ATG_AP_2_CIS: Attagene CIS-FACTORIAL HepG2 Assay for human Activator Protein 2 (AP-2) (AID 2282932); conditions: HepG2 AP-2 cis-reporter, Attagene transcription factor profiling; actives raise or lower the signal
Procedure, shortened: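 HepG2 cells transiently transfected with cis-element reporter units and exposed for 24 h. Reporter mRNA measured by RT-PCR, FAM labelling, HpaI digestion and capillary electrophoresis. Changes in either direction fitted relative to DMSO.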

[8] = ATG_BRE_CIS: Attagene CIS-FACTORIAL HepG2 Assay for human Bone Morphogenetic Protein (BMP) Response Element (BRE) (AID 2282933); conditions: HepG2 BMP response element reporter, Attagene transcription factor profiling; actives raise or lower the signal
Procedure, shortened: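 Gain- or loss-of-signal was derived by bidirectional fitting against DMSO controls. The signal came from reporter mRNA, measured by RT-PCR and capillary electrophoresis, in HepG2 cells transiently carrying multiple reporter units and dosed for 24 h.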

[9] = biological target: Retinoic acid receptor alpha (Homo sapiens) (UniProt P10276); assay: ATG_DR5_RAR_CIS: Attagene CIS-FACTORIAL HepG2 Assay for human Retinoic Acid Receptor Alpha (RARE), DR5 submotif (AID 2282934); conditions: HepG2 Attagene cis-factorial RARE DR5 reporter, mRNA; actives raise or lower the signal;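 as to AC50: reporter responds to endogenous RAR alpha beta and gamma in HepG2 not RARA alone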
Sequence of Retinoic acid receptor alpha (Homo sapiens) (P10276 whole entry, looked up): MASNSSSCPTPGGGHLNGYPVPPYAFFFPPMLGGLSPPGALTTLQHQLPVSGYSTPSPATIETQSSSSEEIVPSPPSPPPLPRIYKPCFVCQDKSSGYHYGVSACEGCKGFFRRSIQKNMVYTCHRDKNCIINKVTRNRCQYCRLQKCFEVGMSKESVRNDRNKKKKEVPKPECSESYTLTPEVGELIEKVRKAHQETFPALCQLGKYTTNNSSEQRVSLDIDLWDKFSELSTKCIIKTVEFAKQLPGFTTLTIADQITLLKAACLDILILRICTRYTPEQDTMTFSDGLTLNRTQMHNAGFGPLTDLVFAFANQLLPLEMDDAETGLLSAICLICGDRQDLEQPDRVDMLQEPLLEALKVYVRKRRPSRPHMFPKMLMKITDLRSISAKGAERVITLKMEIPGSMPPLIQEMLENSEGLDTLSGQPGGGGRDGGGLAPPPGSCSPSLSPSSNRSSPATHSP
Procedure, shortened: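 Read-out: DR5-driven reporter transcript measured by RT-PCR, 6-FAM primer extension, HpaI digest and capillary electrophoresis. Human HepG2 liver cells carry transiently transfected cis-element reporter constructs; dosing lasts 24 h. Gain or loss of signal fitted against DMSO baseline.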

[10] = biological target: Transcription factor E2F1 (Homo sapiens) (UniProt Q01094); assay: ATG_E2F_CIS: Attagene CIS-FACTORIAL HepG2 Assay for human E2F Transcription Factor 1 (AID 2282935); conditions: HepG2 Attagene cis-reporter, E2F reporter RNA transcripts; actives raise or lower the signal
Sequence of Transcription factor E2F1 (Homo sapiens) (Q01094 whole entry, looked up): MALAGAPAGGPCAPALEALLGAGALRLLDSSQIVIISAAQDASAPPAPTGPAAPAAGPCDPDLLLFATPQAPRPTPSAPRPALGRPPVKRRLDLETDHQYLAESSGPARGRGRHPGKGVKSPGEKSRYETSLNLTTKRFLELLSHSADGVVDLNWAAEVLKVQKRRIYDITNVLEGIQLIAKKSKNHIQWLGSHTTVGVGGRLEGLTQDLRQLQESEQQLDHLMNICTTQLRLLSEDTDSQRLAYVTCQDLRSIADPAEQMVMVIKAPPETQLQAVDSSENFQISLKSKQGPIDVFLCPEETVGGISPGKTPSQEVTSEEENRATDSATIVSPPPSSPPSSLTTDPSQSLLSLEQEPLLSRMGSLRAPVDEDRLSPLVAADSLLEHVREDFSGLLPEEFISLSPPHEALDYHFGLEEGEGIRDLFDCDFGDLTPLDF
Procedure, shortened: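 Endogenous E2F1 activity read through cis-promoter reporter units transfected into HepG2. After 24 h compound treatment, reporter mRNA measured by RT-PCR, HpaI digestion and capillary electrophoresis. Bidirectional fit versus DMSO.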

[11] = ATG_E_Box_CIS: Attagene CIS-FACTORIAL HepG2 Assay for human Enhancer Box (E-box) (AID 2282936); conditions: HepG2 E-box cis-reporter transcription, actives raise or lower the signal
Procedure, shortened: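 HepG2 cells transiently transfected with multiplexed cis-element reporter units, dosed 24 h; reporter mRNA quantified by RT-PCR, 6-FAM labelling, HpaI digestion and capillary electrophoresis. E-box (USF1) signal fitted bidirectionally vs DMSO.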

[12] = ATG_M_61_CIS: Attagene CIS-FACTORIAL HepG2 Assay for M61 Transcription Factor (Internal Marker) (AID 2282937); conditions: HepG2 Attagene CIS-FACTORIAL M61 internal marker reporter; actives raise or lower the signal
Procedure, shortened: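 Readout: fluorescent reporter mRNA fragments resolved by capillary electrophoresis after RT-PCR. Transiently transfected human HepG2 cells carried MRTU constructs reporting endogenous TF activity; 24 h chemical exposure; gain or loss of signal fitted relative to DMSO.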

[13] = ATG_EGR_CIS: Attagene CIS-FACTORIAL HepG2 Assay for human Early Growth Response 1 (EGR1) (AID 2282938); conditions: HepG2 Attagene CIS-FACTORIAL EGR reporter mRNA; actives raise or lower the signal
Procedure, shortened: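 Read-out: fluorescent reporter-mRNA fragments resolved by capillary electrophoresis after RT-PCR, 24 h post-dose in transiently transfected HepG2. Endogenous transcription-factor activity reported via cis-element-regulated reporter units; gain or loss fitted relative to DMSO.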

[14] = ATG_M_19_CIS: Attagene CIS-FACTORIAL HepG2 Assay for M19 Transcription Factor (Internal Marker) (AID 2282939); conditions: HepG2 Attagene CIS-FACTORIAL M19 internal marker reporter; actives raise or lower the signal
Procedure, shortened: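 Following a 24 h exposure, RNA from transfected HepG2 cells was reverse-transcribed, PCR-amplified with reporter-specific primers, end-labelled with 6-FAM and HpaI-digested before capillary separation. Values represent gain or loss versus DMSO.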

[15] = ATG_Ets_CIS: Attagene CIS-FACTORIAL HepG2 Assay for human Erythroblast Transformation Specific (ETS) (AID 2282941); conditions: HepG2 ETS cis-reporter transcription, actives raise or lower the signal
Procedure, shortened: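 Steps: transfect HepG2 with multiple reporter units; treat compound 24 h; isolate RNA, DNase-treat, reverse-transcribe; PCR-amplify, label with 6-FAM, digest with HpaI; separate by capillary electrophoresis. Activity fitted both directions versus DMSO.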

[16] = biological target: Hepatocyte nuclear factor 3-beta (Homo sapiens) (UniProt Q9Y261); assay: ATG_FoxA2_CIS: Attagene CIS-FACTORIAL HepG2 Assay for human Forkhead box A2 (FOXA2) (AID 2282942); conditions: HepG2 cis-reporter transcription factor activity, 24 h; actives raise or lower the signal
Sequence of Hepatocyte nuclear factor 3-beta (Homo sapiens) (Q9Y261 whole entry, looked up): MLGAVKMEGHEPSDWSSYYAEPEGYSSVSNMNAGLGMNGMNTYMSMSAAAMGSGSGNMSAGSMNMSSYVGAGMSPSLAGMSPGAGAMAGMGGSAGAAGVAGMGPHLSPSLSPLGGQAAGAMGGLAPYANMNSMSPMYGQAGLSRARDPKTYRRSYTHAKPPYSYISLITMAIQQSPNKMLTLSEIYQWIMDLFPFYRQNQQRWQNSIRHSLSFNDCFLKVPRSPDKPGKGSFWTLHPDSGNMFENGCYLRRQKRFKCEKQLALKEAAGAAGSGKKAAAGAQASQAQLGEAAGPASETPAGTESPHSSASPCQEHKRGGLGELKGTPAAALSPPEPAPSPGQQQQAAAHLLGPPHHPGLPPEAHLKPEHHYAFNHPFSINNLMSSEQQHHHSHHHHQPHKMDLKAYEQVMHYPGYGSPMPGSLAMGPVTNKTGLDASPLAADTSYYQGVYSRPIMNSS
Procedure, shortened: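 Readout: fluorescent reporter transcripts resolved by capillary electrophoresis after RT-PCR. Transiently transfected HepG2, 24 h compound exposure, endogenous TF activity at cis promoter elements. Gain or loss of signal fitted relative to DMSO.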

[17] = ATG_FoxO_CIS: Attagene CIS-FACTORIAL HepG2 Assay for human Forkhead box O (FoxO) (AID 2282943); conditions: HepG2 Attagene cis-reporter, FoxO element, mRNA; actives raise or lower the signal
Procedure, shortened: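 Read-out: fluorescence of 6-FAM-labelled reporter cDNA fragments resolved by capillary electrophoresis. Transiently transfected HepG2 cells were dosed for 24 h; activity fitted in both directions relative to DMSO controls.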

[18] = ATG_GATA_CIS: Attagene CIS-FACTORIAL HepG2 Assay for human GATA Binding Protein (AID 2282944); conditions: HepG2 GATA cis-element reporter, Attagene multiplex mRNA; actives raise or lower the signal
Procedure, shortened: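 DMSO serves as negative control and baseline for bidirectional fitting of reporter mRNA changes. HepG2 cells bearing transiently transfected cis-promoter reporters were exposed 24 h; transcripts detected via RT-PCR and capillary electrophoresis.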

[19] = ATG_GLI_CIS: Attagene CIS-FACTORIAL HepG2 Assay for human Zinc Finger Protein GLI1 (AID 2282945); conditions: HepG2, Attagene cis-factorial reporter mRNA, GLI element; actives raise or lower the signal
Procedure, shortened: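 Transiently transfected HepG2 cells report endogenous transcription factor activity via cis-element-driven reporter units. After 24 h compound exposure, reporter mRNA was measured by RT-PCR with capillary electrophoresis; bidirectional fitting against DMSO baseline.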

Measured: AC50

CC1=NN(c2ccc(S(=O)(=O)O)cc2)C(=O)C1
inactive: all assays above

Nc1ccc(NCCO)c([N+](=O)[O-])c1
active: [5] 7.19 µM
inactive: all other assays above

CC(C)CCCCCCCCCCCCCCC(=O)O
active: [9] 54.2 µM
not listed: [17]
inactive: all other assays above

C1CCCCC1
inactive: all assays above

O=C(CS)OCCOC(=O)CS
active: [3] 72.7 µM | [4] 49.1 µM | [5] 24.9 µM | [6] 58.7 µM | [7] 100 µM | [9] 27.5 µM | [11] 58.7 µM
not listed: [16]
inactive: all other assays above

CC(C)(C)C1=CC(=O)C(C(C)(C)C)=CC1=O
active: [3] 87.6 µM | [4] 50 µM | [9] 26.8 µM | [13] 50 µM | [15] 36.6 µM | [17] 50 µM | [18] 68.3 µM | [19] 81.7 µM
not listed: [16]
inactive: all other assays above

CC1(C)C(=O)N(Cl)C(=O)N1Br
inactive: all assays above

C=C(C)C(=O)OCCOCCOCCOCCOC(=O)C(=C)C
inactive: all assays above
